# Hits are enriched below; roughly 19% of the tested compounds scored in any of these assays.
# TDP1 block: qHTS Assay for Inhibitors of Tyrosyl-DNA Phosphodiesterase (TDP1). recombinant TDP1, AlphaScreen DNA substrate cleavage. Potency, µM (titrated, usually from 130 µM), actives largely listed as inhibitors. 0.28% of 350,000 active. AID 485290, 2010; also: nearly all actives have a fitted effect of over 40% in size
# Target sequence (Q9NUW8 whole entry, looked up): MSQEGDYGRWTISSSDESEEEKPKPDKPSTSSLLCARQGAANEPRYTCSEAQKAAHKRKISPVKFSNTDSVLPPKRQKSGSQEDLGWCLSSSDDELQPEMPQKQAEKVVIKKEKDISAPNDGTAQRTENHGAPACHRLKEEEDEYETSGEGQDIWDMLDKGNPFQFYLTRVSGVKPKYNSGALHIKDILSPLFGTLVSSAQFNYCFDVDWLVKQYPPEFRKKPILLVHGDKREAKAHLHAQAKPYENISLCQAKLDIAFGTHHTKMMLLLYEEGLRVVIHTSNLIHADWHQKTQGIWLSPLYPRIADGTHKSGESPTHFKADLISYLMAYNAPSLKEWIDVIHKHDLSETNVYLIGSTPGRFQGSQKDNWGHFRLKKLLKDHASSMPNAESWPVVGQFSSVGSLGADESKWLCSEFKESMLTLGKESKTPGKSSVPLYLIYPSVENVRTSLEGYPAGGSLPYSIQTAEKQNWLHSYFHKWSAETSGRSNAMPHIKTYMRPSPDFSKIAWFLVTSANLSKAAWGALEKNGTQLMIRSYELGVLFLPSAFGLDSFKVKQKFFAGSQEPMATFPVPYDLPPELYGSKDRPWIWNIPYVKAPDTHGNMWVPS
#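 Recombinant E. coli-expressed Tdp1 (1 nM) preincubated with compound 15 min at RT, then 5'-biotin/3'-phosphotyrosine-FITC DNA substrate (15 nM) added for 5 min. AlphaScreen beads (10 ug/ml) added, 10 min RT; tyrosine-FITC cleavage read as signal loss.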
# TDP1 cell CPT: qHTS for Inhibitors of human tyrosyl-DNA phosphodiesterase 1 (TDP1): qHTS in cells in presence of CPT; chicken DT40 Tdp1-/-;hTDP1 cells + 20 nM CPT, ATP luminescence, 48 h; Potency, µM (highest dose often 46.2 µM), actives largely listed as inhibitors; 12% of 420,000 active; AID 686979, 2013; also: nearly all actives have a fitted effect of over 55% in size
#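 Cell growth measured by CellTiter-Glo luminescence after a minimum 48 h, 37 C compound exposure with 20 nM CPT in Tdp1-knockout DT40 cells stably expressing hTDP1, seeded 400/well; qHTS titration format.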
# TGFb inhibitor: qHTS for Inhibitors of TGF-b. HepG2 CAGA-GFP TGF-b/SMAD3 reporter, GFP fluorescence, 18 h; TGF-beta stimulated, 500 pg/mL final. Potency, µM (titrated, usually from 46.1 µM), actives largely listed as inhibitors. 1.2% of 410,000 active. AID 588855, 2011; also: nearly all actives have a fitted effect of over 65% in size
#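 Inhibition of TGF-beta-driven CAGA-GFP reporter expression in HEPG2 cells is measured by cellular GFP fluorescence after 18 h stimulation with 500 pg/mL recombinant TGF-beta in 1% FBS medium at 37 degrees C.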
# DT40 TDP1 no CPT: qHTS for Inhibitors of human tyrosyl-DNA phosphodiesterase 1 (TDP1): qHTS in cells in absence of CPT | DT40 Tdp1-/- hTDP1 cells, no CPT, ATP luminescence, 48 h | Potency, µM (titrated, usually from 46.2 µM), hits mostly inhibitors | 15% of 420,000 active | AID 686978, 2013; also: nearly all actives have a fitted effect of over 55% in size
#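 DT40 Tdp1-/-;hTDP1 cells, no CPT (DMSO vehicle only), 400 cells/well; compounds pin-transferred; ≥48 hr, 37 °C; CellTiter-Glo 30 min RT dark, luminescence read.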
# HepG2 viability: qHTS for Inhibitors of TGF-b: Cytotox Counterscreen. Potency, µM (highest dose often 46.1 µM), most hits filed as cytotoxic. AID 588856, 2011. HepG2 CAGA-GFP viability, ATP luminescence, 18 h. 0.76% of 410,000 active
#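 CellTiter-Glo luminescence gave cytotoxicity after 18 hours at 37 degrees C. The cells were HepG2 CAGA-GFP in 1% FBS DMEM, stimulated with 500 pg/mL TGF-beta after compound addition. %Activity was normalised to no-cell wells (complete cell-killing) and DMSO (no toxicity), and curves were fitted and classified.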
# IL1B secr inh: qHTS for Inhibitors of Inflammasome Signaling: IL-1-beta AlphaLISA Primary Screen; THP-1 LPS/ATP IL-1B secretion, AlphaLISA, 16 h; hits give low values; 4.7% of 360,000 active; activity change, % at 57.5 µM; in the data active = activity change below about -50%; inconclusive = mostly about -30% to -49%
#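 THP-1 cells pretreated 1 hr with compounds (up to 57.5 uM final), then stimulated with LPS (250 ng/mL final) plus ATP (1.25 mM final); secreted IL-1B measured by AlphaLISA after 16 hr, decreased signal indicating inhibition.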
# Hits are given with their value; i = inactive; ? = inconclusive; nt = no result given; ! = not confirmed by another sample; [ ] = another dose, or the depositor's remark. Unless noted, calls follow the shape of the dose curve; as a rule, active = well fitted curve in the direction sought with a large enough effect; inconclusive = small, poorly fitted or top-dose-only effect, or another doubt; inactive = no such curve, though single readings can be large; an effect the other way counts as inactive or inconclusive.
SMILES,TDP1 block,TDP1 cell CPT,TGFb inhibitor,DT40 TDP1 no CPT,HepG2 viability,IL1B secr inh
O=S(=O)(NCCc1csc(-c2cccnc2)n1)c1cccs1,i,?,i,?,i,i
CCSC1=NC2(CCN(C(=O)NC3CCCCC3)CC2)N=C1c1ccc(Cl)cc1,i,i,i,i,i,nt
CC(C)Cn1c(=O)c(C(=O)N/N=C/c2cccc(F)c2)c(O)c2ccccc21,i,2.9µM,i,0.33µM,i,i
COc1cc(-c2cc(C(=O)Nc3ccncc3)c3ccccc3n2)cc(OC)c1OC,i,2.9µM,i,1.3µM,i,-50
COc1ccc(CN(CCC(c2ccc3c(c2)OCO3)c2ccccc2OC)C(C)=O)cc1 (centres undefined),i[12.3 µM],?,13µM,21µM,i,nt
O=C(COc1ccc(F)cc1)Nc1c(C(=O)N2CCC(N3CCCCC3)CC2)oc2ccccc12,i,?,i,7.3µM,i,?
NC(=O)c1cccc(-c2ccnc3c2CC(C(=O)Nc2ccc(Cl)cc2)O3)c1 (centres undefined),nt,23µM,i,13µM,i,i
Cc1ccc(NC2=CC(=O)CC(c3ccccc3)C2)cc1 (centres undefined),nt,2.9µM,i,3.7µM,i,i
Cc1ccccc1OS(=O)(=O)c1cn(C)c(=O)n(C)c1=O,i,i,i,i,i,i
Cc1nc2c3ccccc3nc(SCC(=O)c3ccc(Cl)cc3)n2n1,i,?,i,18µM,i,i
COc1ccc(-c2nc3c4ccccc4n(CC(=O)N4CCN(c5ccccc5OC)CC4)c(=O)n3n2)cc1,i,?,i,i,i,nt
COc1cccc(-c2nc(-c3ccccn3)no2)c1,i,?,i,?,10µM,i
CCn1c(CN2CCOCC2)nc2cc(NC(=O)c3cccc([N+](=O)[O-])c3)ccc21,i,?,i,i,i,nt
O=C1c2cccnc2C(=O)N1C1CCCCC1,i,i,i,i,i,i
O=C(COc1ccccc1Cl)N(Cc1cccc(F)c1)C1CCS(=O)(=O)C1 (centres undefined),i,i,?,?,i,nt
COc1ccc(-c2c3c(=O)n(C)c(=O)n(C)c3cn2N2CCOCC2)cc1,i,i,i,?,i,i
COc1cccc(Cn2cc(-c3cccc(C(F)(F)F)c3)nn2)c1,nt,?,?,?,i,i
O=C(CNC(=S)N(CCCN1CCOCC1)Cc1cccs1)NC1CCCCCCC1,i,?,i,16.4µM,i,-53.9
O=C(CN1C(=O)NC2(CCCC2)C1=O)N1CCN(Cc2ccccc2)CC1,nt,i,i,i,i,i
O=C(CSc1ncc2c(n1)-c1ccccc1N(Cc1ccc(F)cc1)S2(=O)=O)NCCc1ccccc1,i,?,i,?,i,nt
COc1ccc(S(=O)(=O)N2CCCCC2)cc1NC(=O)C1CC1C (centres undefined),i,i,i,i,i,i
COc1ccccc1CNc1nc2cc(-c3ccc(OC)c(OC)c3)sc2c(=O)n1C,nt,23µM,?,16µM,i,i
CCOC(=O)[C@H]1[C@H]2COc3ccc(OC)cc3[C@@H]2N2C(=O)CN(CCc3c[nH]c4ccccc34)C(=O)[C@@]12C,i,?,?,?,i,i
CCN(CC)CCCn1c2c(c(SCC(=O)Nc3ccc4c(c3)OCCO4)nc1=O)CCC2,i[0.505 µM],?,i,i,i,?
C[C@@H](CN1CCC[C@H]1CN1C(N)=NC[C@@H]1Cc1ccccc1)N1C[C@@H](Cc2ccccc2)N(CCc2ccc(Cl)c(Cl)c2)C1=N,i,?,i,?,i,-66
SMILES,TDP1 block,TDP1 cell CPT,TGFb inhibitor,DT40 TDP1 no CPT,HepG2 viability,IL1B secr inh
c1ccc(-c2nc3c4ccccc4ccn3c2CN2CCOCC2)cc1,nt,10µM,i,18µM,i,i
CCOC(=O)C1Nc2ccc(C)cc2C2C=CCC12 (centres undefined),nt,?,i,18.4µM,i,i
COc1ccc(Nc2c(-c3ccc(C)o3)nc3ccc(Cl)cn23)cc1,i,7.3µM,i,18µM,i,nt
Cc1cc(C)nc(SCC(=O)NC2=NN=C(c3ccc(Br)cc3)CS2)n1,i,13µM,i,13µM,i,-83
Cc1nc(SCC(=O)N2CCN(C(=O)c3cccs3)CC2)c2c(C)c(C)sc2n1,i,25.9µM,i,16.4µM,i,i
Cc1csc(NC(=O)c2ccc(C)c([N+](=O)[O-])c2)n1,i,?,?,16.4µM,i,i
CN(C)S(=O)(=O)c1cccc(NC(=O)CSc2nc3ccccc3n2-c2ccccc2)c1,i,?,?,26µM,i,i
Cc1cc(O)c(C(C)C)cc1N=Cc1cc([N+](=O)[O-])ccc1O,i,23µM,i,16µM,i,i
Cc1sc2ncnc(N3CCC(C(=O)N(CC(C)C)c4nc5ccccc5s4)CC3)c2c1C,i[0.505 µM],20.6µM,?,14.6µM,i,i
CCCn1c2ccccc2c2cnn(CC(=O)NCCCN(Cc3ccccc3)C(C)C)c(=O)c21,i,?,?,21µM,i,nt
O=[N+]([O-])c1ccc(/C=C/c2ccc3ccccc3n2)cc1,i,?,i,?,i,i
O=S(=O)(Nc1ccc(F)c(Cl)c1)c1ccc(Br)s1,i,?,?,?,i,nt
COC(=O)c1scc(S(=O)(=O)C(C)C)c1N/N=C(\C#N)C(=O)c1ccc(Cl)cc1,i,?,?,23µM,i,i
Cc1ccc(C(=O)c2cc([N+](=O)[O-])ccc2N2CCN(C)CC2)cc1,i,5.8µM,i,5.8µM,i,i
O=C(NCCCN1CCN(c2cccc(Cl)c2)CC1)c1sc2ncccc2c1-n1cccc1,i,?,?,23.1µM,i,nt
COCCn1c(=O)c(CCc2ccccc2)nc2cnc(Oc3ccc(OC)cc3)nc21,nt,i,nt,i,nt,nt

# Screening results deposited in PubChem BioAssay by National Center for Advancing Translational Sciences (NCATS).
